Bioassay records from PubChem.
aDG glyco up = alpha-DG glycosylation activation | Pro5-aDG cells, alpha-DG glycosylation AlphaScreen (IIH6); 0% Pro5, 100% B10-LARGE cell signal | activation, % at 10 µM | hit rate 0.22% among 360,000 | AID 624168;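 active means activation of at least 8% versus controls, or a plate z-score of at least 8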;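 further: Pro5 are CHO cells carrying HIG-tagged alpha-DG that lacks glycosylation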
COUP-TFII inh = NR2F2 (human) inhibition, primary screen. hit rate 0.7% among 370,000. P24468. HEK293T NGFI-A luciferase reporter, luminescence. inhibition, % at 8.6 µM. AID 686940;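 active means inhibition above a per-plate cutoff, mean inhibition of test wells between control levels plus 3 SD, cut at about 38% in these data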;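 further: cells cotransfected with COUP-TFII expression vector driving the NGFI-A reporter; 0% = median of COUP-TF2 test wells and 100% = reporter-only cells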
Target sequence (P24468 whole entry, looked up): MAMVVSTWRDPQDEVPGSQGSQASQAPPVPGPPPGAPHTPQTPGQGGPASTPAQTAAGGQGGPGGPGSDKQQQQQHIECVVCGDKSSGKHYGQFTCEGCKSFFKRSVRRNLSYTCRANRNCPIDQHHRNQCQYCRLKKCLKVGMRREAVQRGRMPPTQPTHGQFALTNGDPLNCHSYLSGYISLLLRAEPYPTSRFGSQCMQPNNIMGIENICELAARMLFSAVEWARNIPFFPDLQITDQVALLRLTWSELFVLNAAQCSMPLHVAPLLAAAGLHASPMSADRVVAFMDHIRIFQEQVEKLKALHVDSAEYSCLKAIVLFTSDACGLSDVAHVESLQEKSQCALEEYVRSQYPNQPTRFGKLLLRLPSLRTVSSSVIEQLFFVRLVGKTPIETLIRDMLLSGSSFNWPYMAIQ
HIV Env fusion = HIV envelope-mediated fusion inhibition; HeLa-JRFL Env/CEM21 cell fusion, luciferase; inhibition, % at 12.3 µM; hit rate 1.1% among 360,000; AID 651610;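 active means mean replicate inhibition score of at least 50 and every replicate individually at or above 50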;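 further: 0% = plate neutral controls and 100% = maraviroc near 300 nM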
GalR3 antagonist = blocks the human galanin receptor 3; O60755; HEK293 GalR3-CNG cAMP membrane potential fluorescence; galR3 body fused to GalR1 C-terminus; inhibition, % at 3 µM; hit rate 0.44% among 360,000; AID 651719;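 active means inhibition above the screen-wide average plus 3 SD, cut at about 13% in these data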;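 further: forskolin and galanin both at EC90 stimulate the cells; cAMP rise reported by CNG channel membrane potential dye signal; 0% = forskolin plus galanin with DMSO and 100% = forskolin alone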
Gli-Sufu antag = antagonists of Gli-Sufu signaling. Sufu-KO-LIGHT fibroblasts, Gli luciferase reporter luminescence. inhibition, % at 5 µM. hit rate 0.74% among 340,000. AID 588413;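 active means inhibition above about 55%, limit read from the data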;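 further: 0% = DMSO-treated cells and 100% = wells with medium but no cells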
* marks the source's active call; other numbers are inactive results; x = no result shown; [ ] = dose if it differs, or a comment. Shown are actives, neighbours in structure and some others; about 2.1% of the full set was active somewhere.

SMILES | aDG glyco up | COUP-TFII inh | HIV Env fusion | GalR3 antagonist | Gli-Sufu antag
Nc1cc(=O)[nH]c(SCCSc2ccccc2F)n1 | 0 | -7 | 45 | -3 | -19
O=C1CCN(S(=O)(=O)c2ccccc2)CCN1CCOCc1ccc(C(F)(F)F)cc1 | 0 | 20 | 31 | -6 | 9
CCN(CC(O)Cn1c2ccccc2c2ccccc21)S(=O)(=O)c1ccc(F)cc1 (stereo not given) | 0 | 4 | 50 | -8 | 1
C[C@H](CO)N1C[C@H](C)[C@H](CN(C)C(=O)Nc2ccc(C(F)(F)F)cc2)Oc2c(NS(=O)(=O)c3ccc(F)cc3)cccc2C1=O | x | x | 57*[16.7 µM] | x | x
O=C1CCCc2ccccc2N1Cc1ccc(F)cc1 | 0 | 10 | -3 | -5 | 3
O=C(N/N=C/c1ccc([N+](=O)[O-])o1)c1cc2ccccc2o1 | 3.6* | 25 | -73 | -4 | 0
Cc1ccc(S(=O)(=O)N2CCCOC2CNC(=O)C(=O)NCCC2=CCCCC2)cc1 (stereo not given) | 1 | 3 | 60* | -1 | 2
COc1ccc(-c2ccc(C)cc2)cc1[C@H]1[C@H]2C=CC[C@@H](C)[C@@H]2C(=O)N1Cc1ccccc1 | 0 | 15 | 56* | -5 | 7
O=C(NC1CCN(Cc2ccccc2)CC1)c1cccc(S(=O)(=O)Nc2cc(C(F)(F)F)ccc2Cl)c1 | 0 | 21 | 9 | -5 | 23
CC(=O)N(C)c1ccc(OCC(O)Cn2c(C)nc3ccccc32)cc1 (stereo not given) | 0 | 36 | -11 | -5 | 45
CCC(=O)N(C)C[C@H]1Oc2ncc(C3=CCCC3)cc2C(=O)N([C@H](C)CO)C[C@@H]1C | x | x | -7[16.7 µM] | x | x
COCC(=O)N(C)C[C@@H]1Oc2cc(C#CC3CCCC3)ccc2S(=O)(=O)N([C@@H](C)CO)C[C@@H]1C | x | x | 12[16.7 µM] | x | x
CO[C@H]1CN(C)C(=O)c2cc(NC(=O)Cc3ccccc3)ccc2OC[C@H](C)NC[C@H]1C | x | x | 13[16.7 µM] | x | x
CC(=O)NC(c1ccc(Cl)cc1)c1ccc2cccnc2c1O (stereo not given) | 0 | 14 | 1 | -10 | 80*
COc1cccc(-c2nnc(SCc3ccc(C#N)cc3)n2Cc2ccco2)c1 | 1 | 2 | x | -3 | 13
C[C@@H]1CCCCO[C@@H](CN(C)Cc2ccc(C(F)(F)F)cc2)[C@H](C)CN([C@H](C)CO)C(=O)c2cc(NC(=O)C3CCCCC3)ccc2O1 | x | x | 71*[16.7 µM] | x | x
C[C@H]1CN([C@@H](C)CO)C(=O)Cc2cc(NC(=O)Nc3ccc4c(c3)OCO4)ccc2O[C@@H]1CN(C)C(=O)NC1CCCCC1 | x | x | -12[16.7 µM] | x | x
C[C@@H]1CCCCO[C@H](CN(C)C(=O)Nc2cccc3ccccc23)[C@H](C)CN([C@H](C)CO)C(=O)c2cc(NS(=O)(=O)c3ccccc3)ccc2O1 | x | x | 62*[16.7 µM] | x | x
Cc1cccc(-c2noc(CN(C(=O)c3c(-c4ccccc4Cl)noc3C)C(C)C)n2)c1 | 0 | 29 | 25 | -2 | -3
CC(C)n1cc(/C=C/c2cc[n+](C)cc2)c2ccccc21 | 0 | 34 | 72* | -9 | 71*
O=C(Nc1ccc(F)cc1)Nc1ccc2c(c1)[C@H]1C[C@@H](CC(=O)N3CCCCC3)O[C@H](CO)[C@H]1O2 | x | x | 83*[16.7 µM] | x | x
COc1ccc(S(=O)(=O)Nc2ccc3c(c2)C(=O)N([C@H](C)CO)C[C@H](C)[C@H](CN(C)S(=O)(=O)c2ccc(C)cc2)OCCCC[C@H](C)O3)cc1 | x | x | -11[16.7 µM] | x | x
Cc1nnc(SC(=O)N2c3ccccc3Sc3ccccc32)s1 | 0 | -6 | 69* | 1 | 12
CC(=O)[C@H]1CC[C@H]2[C@@H]3CCC4=CC(=O)CC[C@]4(C)[C@H]3CC[C@]12C | 0 | 34 | -10 | -1 | 7
CCOc1ccc(OCC)c(NC(=O)CSc2nc3ccccc3c(=O)n2C)c1 | 2 | 7 | 91* | -4 | x
SMILES | aDG glyco up | COUP-TFII inh | HIV Env fusion | GalR3 antagonist | Gli-Sufu antag
CCCC(=O)NC(c1ccc(N(C)C)cc1)c1ccc2cccnc2c1O (stereo not given) | 0 | -29 | -27 | -9 | 86*
O=C(CSc1nnc(-c2ccc(Br)cc2)o1)Nc1cccc(C(=O)O)c1 | 0 | -14 | 88* | 2 | -53
Cc1ccc(CN2CC(N3CCCCC3)CS2(=O)=O)cc1 (stereo not given) | 0 | 1 | 1 | -4 | x
Cc1cc(NC(=O)CS(=O)(=O)c2cn(Cc3cccc(C(F)(F)F)c3)c3ccccc23)no1 | 2 | -1 | 78* | -7 | x
CN(C)CCn1c(=O)n(-c2cccc(Cl)c2)c(=O)c2c3c(sc21)CCCCC3 | 0 | 22 | 130* | -5 | 5
Cc1cccc(C(=O)OCC(=O)NCc2ccco2)c1 | 0 | 10 | 66* | -3 | -1
Cc1nc(CNS(=O)(=O)c2ccc3c(c2)CCCC3)cs1 | 0 | -6 | 60* | x | 6
O=C(NC1CCC1)[C@@H]1[C@@H](CO)[C@@H]2Cn3c(ccc(-c4ccc(F)cc4)c3=O)[C@@H]2N1Cc1ccccn1 | x | x | -26[16.7 µM] | x | x
CC(C)C[C@@H](C(=O)O)N(Cc1cccc(CN([C@@H](CC(C)C)C(=O)O)S(C)(=O)=O)c1)S(C)(=O)=O | 0 | 1 | 61* | -3 | 4
COCC(=O)N(C)C[C@H]1Oc2ncc(-c3ccccc3C)cc2C(=O)N([C@H](C)CO)C[C@@H]1C | x | x | 24[16.7 µM] | x | x
Cc1onc(-c2ccccc2Cl)c1C(=O)N(Cc1nc(-c2ccccc2)no1)C1CCCCC1 | 0 | -10 | 88* | -5 | -5
O=C1c2cccc3c([N+](=O)[O-])ccc(c23)C(=O)N1Cc1cccnc1 | -1 | -17 | -36 | 30* | 3
COc1ccc([C@@H]2[C@@H]3C(=O)N(C(C)(C)C)C(=O)[C@@H]3[C@]3(Cc4ccccc4)C(=O)N(c4cccc(F)c4)C(=O)N23)cc1 | 0 | -3 | 45 | -8 | -5
CCCCOCCCNC(=O)C[C@H]1C[C@@]2(C(=O)OC)C(=C[C@H](C(C)(C)C)O[C@@H]2C)N(Cc2ccc3c(c2)OCO3)C1=O | x | 7 | 74* | 3 | x
COc1ccc(NC(=S)Nc2ccc3nsnc3c2)cc1 | 7.8* | -49 | -53 | -11 | 37
Cc1ccc(C(=O)Nc2cccc(C(=O)O)c2)cc1 | x | -25 | 117* | -3 | -133
COc1ccc(NC(=O)Nc2ccc3c(c2)C(=O)N([C@H](C)CO)C[C@H](C)[C@@H](CN(C)C(=O)NC2CCCCC2)OCCCC[C@H](C)O3)cc1 | x | x | 17[16.7 µM] | x | x
O=C(CCN1C(=O)c2ccccc2S1(=O)=O)Nc1ccc2c(c1)OCCO2 | 0 | 12 | x | -2 | -2
C[C@@H](NC(=O)C[C@H]1CC[C@@H]2[C@H](COC[C@H](O)CN2Cc2cc(F)ccc2F)O1)c1ccccc1 | x | x | -89[16.7 µM] | x | x
O=C(O)CCSc1nc2ccccc2s1 | 0 | 35 | 78* | -6 | 15
CC(C)(C)OC(=O)CNC(=O)c1nc[nH]c1C(=O)NCc1ccc(CNC(=O)OC(C)(C)C)cc1 | 0 | 13 | -89 | 0 | 17
